This excerpt belongs to a sample that is enriched for hits.
Tg IFNy HTS: T. gondii growth inhibition with IFN-gamma, primary screen, cell-based; activity change, negative = inhibition, % (concentration not given with the values); AID 1259416, 2018; 3.8% of 69,000 active; Toxoplasma gondii growth in IFN-gamma-treated host cells; hits give low values; in the data active = activity change below about -70%, passing the limit was not always enough;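 note: host cells are HeLa cells infected with Toxoplasma gondii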
Numbers stand for hits; i = inactive; ! = not active in a repeat.

SMILES	Tg IFNy HTS
COc1ncc(-c2cc(NCCN(C)C)nc3[nH]ccc23)c(OC)n1	i
Cc1ccc2c(c1C)-n1cccc1C1(CCN(S(=O)(=O)c3ccc4c(c3)oc(=O)n4C)CC1)N2	i
O=C(NC(=O)c1csnn1)Nc1nc2ccccc2s1	i
COc1ccc(Cl)cc1N(C(=O)c1ccc(C)cc1)C1(C(=O)NCc2ccccc2)CCN(C(C)=O)CC1	i
OC(CNCc1ccccc1)Cn1c2ccc(Cl)cc2c2cc(Cl)ccc21 (stereo unspecified)	-90.9
CCc1ccc(C(=O)Nc2ccc(-c3nc(Cn4nc(C)cc4C)c(C)o3)cc2)cc1	i
Cc1oc(-c2ccccc2Cl)cc1C(=O)N1CCNC(=O)CC1	i
CC(C)NC(=O)N1CCC(c2cc3c(ncn3C)c(NCc3ccccc3)n2)CC1	i
O=C(CCC1Nc2c3ccccc3nc(=S)n2C1=O)NC1CC1 (stereo unspecified)	i
COc1ccc2[nH]c(=O)c(CNc3c(C)cc[nH]c3=O)cc2c1	i
CCSc1nc2c(c(=O)n1C)C1(CCCCC1)Cc1ccccc1-2	-73
C[C@H](CO)N1C[C@H](C)[C@@H](CN(C)C(=O)Nc2cccc(C(F)(F)F)c2)OCc2ccccc2-c2ccccc2C1=O	i
C[C@@H]1CN(CC(=O)Nc2ccc3c(c2)Cc2cccc(-c4cc(=O)cc(N5CCOCC5)o4)c2S3)C[C@H](C)O1	i
O=C1CCC2(CCC(NC3CCOC3)CC2)N1Cc1ccccc1 (stereo unspecified)	i
Cc1ccc2c(c1)CCCN2CCn1c(=O)[nH]c2ccc(C)cc2c1=O	-82
Cc1cc(C)cc(NC(=O)N2CCC3(CC2)CC(=O)c2ccccc2O3)c1	i
CCCCCCCCNC(=O)C(Cc1ccc(OCc2ccncc2)cc1)NC(=O)C1CCC(CN)CC1 (stereo unspecified)	i
CSc1cccc(NC(=O)N2CCC3(CC2)Nc2cc(F)ccc2-n2cccc23)c1	i
CCN(CC)c1ncnc2c1cnn2CC(=O)Nc1cccc(F)c1	-75
CC(=O)N1[C@H](CN2CCCC2)C[C@H]2CN(Cc3ccc(C)o3)CC[C@H]21	-79.9
C=CCn1c(-c2c(-c3ccccc3)ncn2CCc2cnc[nH]2)nc2ccccc21	i
COc1ccc(S(=O)(=O)N(C)C[C@H]2OCCCC[C@H](C)Oc3ccc(NC(=O)Cc4ccccc4)cc3C(=O)N([C@H](C)CO)C[C@H]2C)cc1	i
C=CCc1cccc2cc(C(=O)Nc3c(C)n(C)n(-c4ccccc4)c3=O)c(=O)oc12	i
Cc1ccc(NC(=O)CN2C(=O)CCc3cc(S(=O)(=O)N4CCCCC4C)ccc32)cc1C (stereo unspecified)	-84
Cc1cc(C)nc(Nc2cc(C)nc(C3CN(CC(N)=O)C3)n2)n1	i
SMILES	Tg IFNy HTS
O=S(=O)(c1ccccc1)c1cnc2c(N3CCNCC3)cccc2c1	i
Cc1oc(-c2ccccc2)nc1Cc1noc(-c2cccnc2)n1	-87
Cc1cc(C)n(CC(O)Cn2c3ccc(Cl)cc3c3cc(Cl)ccc32)n1 (stereo unspecified)	i
O=C(Cn1c(=O)cc(C(=O)N2CCCCC2)c2ccccc21)Nc1ccc(Br)cc1	i
Cc1cc(F)ccc1NC(=O)Cn1c(=O)cc(-c2nc(C3CC3)no2)c2ccccc21	i
COc1cc2ncnc(Nc3cccc(Br)c3)c2cc1OC	-79.0
COc1ccc(-n2cccn2)c(CN2CCC(n3nc(C)cc3C)C2)c1 (stereo unspecified)	i
Cc1noc(C)c1NC(=O)Nc1ccc2c(c1)C(=O)N([C@@H](C)CO)C[C@H](C)[C@H](CN(C)S(=O)(=O)c1cccs1)OCCCC[C@@H](C)O2	i
COc1ccc(OC)c(CNC(=O)c2nc(N3CCCC3)c3ccccc3n2)c1	i
O=C(c1ccc2c(c1)OCO2)N1CCc2ccc(=O)[nH]c2CC1	i
C1CCC(C(CC2CCCCN2)C2CCCCC2)CC1 (stereo unspecified)	-96!
O=C1CC2(CCN(C(=O)NCc3ccc(F)cc3)CC2)Oc2ccccc21	i
CCc1nc(OCC(=O)Nc2ccc(C)cc2Cl)c2ccccc2n1	i
COCC(=O)N(C)CCOc1c(C)ccc(C)c1C	-78
CN1CCN(S(=O)(=O)c2ccc(C(=O)N3CCCc4ccccc43)cc2)CC1	i
Cc1cc(C)cc(NC(=O)N2CCC3(CC2)Nc2cc(F)ccc2-n2cccc23)c1	i
O=C(c1ccccc1)N1CCn2cnc(COc3cccnc3)c2C1	i
Cc1nc2c(c3c1[nH]c1ccccc13)C(=O)CC(C)(C)C2	i
Cc1cccc(CN2CCC(c3nn(C)c(=O)n3-c3ccccc3)CC2)c1O	i
COC(=O)c1c(NCCc2c[nH]c3ccccc23)c2ccccc2[nH]c1=O	-89.1
COc1ccc(-c2ccnc(CO)c2)c(OC)c1	i
CCS(=O)(=O)N1CCC2(CC1)OC(=O)C(C)=C2C(=O)Nc1ccc(Br)cc1F	i
O=C1Cc2cc(Cl)ccc2N1	i
CN(C)C(=O)CN1CC[C@@H](OCC2CC2)[C@H]1Cc1ccncc1	i
Cc1nc(-c2ccc(F)cc2)sc1CCNS(=O)(=O)c1cccs1	i
SMILES	Tg IFNy HTS
Cc1nn(C)cc1NC(=O)C[C@@H]1CC[C@@H]2[C@H](COc3ccc(NC(=O)C4CCOCC4)cc3C(=O)N2C)O1	i
CCOc1cccc(OCc2nc(-c3ccco3)oc2C)c1	i
CC1(C(=O)NCc2ccc(F)cc2F)CCN(C(=O)c2ccc(F)cc2)CC1	i
CC1c2snnc2-c2cc(Cl)ccc2S1(=O)=O (stereo unspecified)	-103
Cc1oc2nc3c(c(NC(=O)CN4CCCC4=O)c2c1C)CCCC3	i
Cc1cccnc1C(=O)N1CCC(c2cc(Cc3ccccc3)[nH]n2)CC1	i
COc1cc2nc(-c3ccccc3)nc(N3CCCC3)c2cc1OC	i
O=C(Nc1ccccc1)N1CCC2(CN(Cc3ccc(O)cc3)C2)C1	i
CCOC(=O)c1nc(N2CCOCC2)c2ccccc2n1	i
CN(C)CCCN1c2ccccc2CCc2ccc(Cl)cc21	-70!
Cc1cc(C#N)ccc1NC(=O)C1=NOC2(CCCNC2)C1 (stereo unspecified)	i
Cc1ccccc1CN1C[C@@H]2c3nc(N4CCCC(C)C4)ncc3CS(=O)(=O)[C@H]2C1 (stereo partly specified)	-86
CCC(C)Nc1ncnc2cc(OC)c(OC)cc12 (stereo unspecified)	i
O=C1Cc2cc(-c3cccc(-n4cccn4)c3)ccc2N1	-92.9
CCN(CC1CCOCC1)C(=O)CCNC(=O)c1ccccc1F	i
Cc1ccc2nc(COCC(=O)Nc3ncc(Cc4ccccc4)s3)[nH]c2c1	i
Cc1noc(C)c1NC(=O)Nc1ccc2c(c1)C(=O)N([C@@H](C)CO)C[C@@H](C)[C@@H](CN(C)S(=O)(=O)c1cccs1)OCCCC[C@@H](C)O2	i
S=C(NCc1ccco1)Nc1ccc(C2=NCCO2)cc1	i
CCc1cnc(N2CC[C@H]3CN(CC)S(=O)(=O)[C@@H]3CC2)nc1	i
CCn1c(SCc2nc(-c3cccc(C)c3)oc2C)nc2c(=O)[nH]cnc21	i
O=C(Cc1ccc(O)c(Cl)c1)N1CC[C@H](CO)[C@H](O)C1	i
Cc1cc(C2CCCCC2)n(O)c(=O)c1	-82!
CS(=O)(=O)N1C[C@@H]2COC[C@@]2(COc2ccc(C#N)cn2)C1	i
S=C(NCc1ccccc1)Nc1ccc(Br)cc1	i

Bioassay records deposited in PubChem by Broad Institute.
